Consider 36 compounds from PubChem BioAssay.

Unmarked numbers belong to inactive results.

The nature of this test: forskolin-driven CRE-LacZ activity in PC12 – cell-based, CRE-LacZ reporter, forskolin-stimulated, primary screen (AID 1146).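 Also: PC12 cells with 6xCRE LacZ reporter stimulated by forskolin 10 µM; beta-galactosidase reporter signal reflecting CREB driven transcription.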 The settings on record: luminescence, 4.5 h, higher = more signal, called active from +8 up or from −8 down.
For the compound `C=CCC(OC(C)=O)[C@@H]1[C@@H](N(Cc2cccc3ccccc23)C(=O)c2cccc3ccccc23)c2cc(OCCCO)ccc2N1C(=O)c1ccc2ccccc2n1` (stereo partly specified), the z-score is 0.446.
Under `COc1ccc(C(O)C2C=CC3C(=O)NC(=O)C3N2Nc2ccccn2)cc1OCc1ccccc1` (stereo unspecified) stands 0.124.
In the case of `CCCN1C(=O)[C@@]2(CCC(=O)OC(C)(C)C)N=C(c3ccc(OCCCO)cc3)O[C@H]2c2ccccc21`, the z-score was -1.6.
Take `COc1cccc(C(=O)O[C@H]2CC[C@]3(C)C4=C(CCC3C2(C)C)[C@]2(C)CC[C@H]([C@H](C)CCCC(C)C)[C@@]2(C)CC4)c1` (stereo partly specified): the z-score was -0.687.
Under `COc1cc2c(cc1OC)CN(C(=O)[C@@H]1[C@H]3C(=O)O[C@H](c4ccccc4)[C@H](c4ccccc4)N3[C@H](c3ccccc3OCCO)[C@@]13C(=O)Nc1ccc(C#CCNC(N)=O)cc13)CC2` stands -0.0826.
As for `CN(C)CCCCNC(=O)[C@H]1C[C@H]2C(=O)N[C@@H](Cc3ccccc3)C(=O)N2[C@H]1c1ccc(O)cc1`, the z-score was -0.32.
As for `COc1ccc(CCN2C(=O)[C@@]3(Cc4ccccc42)c2ccccc2C(=O)N(Cc2ccccc2Cl)[C@H]3c2ccc(CO)cc2)cc1`, the z-score was 0.131.
Under `CCCCCCCCCCC(O)C1C=CC2C(=O)N(Cc3ccccc3)C(=O)C2N1n1cnnc1` (stereo unspecified) stands -0.728; under `COCCOC(=O)N1C(=O)[C@@]2(c3cc(C#CCC(C(=O)OC)C(=O)OC)ccc31)[C@H](C(=O)N1CCN(c3ncccn3)CC1)[C@H]1C(=O)O[C@H](c3ccccc3)[C@H](c3ccccc3)N1[C@@H]2c1ccc(OCCO)cc1`, -1.08.
Turning to `C=C(COC)C(=O)CC[C@@H](OC(=O)c1cccnc1)c1ccc(CO)o1`, the z-score is 0.114.
Take `C=C[C@@H](COC(C)=O)N(Cc1ccc([N+](=O)[O-])cc1)S(=O)(=O)c1ccc(Br)cc1`: the z-score was 0.127.
Under `O=C1O[C@@H](c2ccccc2)[C@@H](c2ccccc2)N2[C@@H](c3ccc(O)cc3)[C@]3(C(=O)Nc4ccc(C#CC5(O)CCCCCC5)cc43)[C@@H](C(=O)N3CCCCCCC3)[C@H]12` stands -0.981.
Under `COC(=O)C[C@@H]1C[C@H](C)[C@]2(O1)C(=O)N(Cc1ccccc1)c1ccc(NC(C)=O)cc12` stands -0.47.
Regarding `CC(C)(C)N1CC=CC23O[C@@H]4C=CCOC(=O)[C@@H]4[C@H]2C(=O)N(CCCCCO)[C@@H]3C1=O` (stereo partly specified), the z-score is 0.687.
On to `C=CCN1C(=O)[C@]2(O[C@H](CCO)[C@@H]([Si](C)(C)c3ccc(OC)cc3)[C@@H]2C)c2cc(NC(=O)[C@H](C)O)ccc21`, for which the z-score was -0.144.
Turning to `C=CC(=C)C1=CCO[C@@H]1[C@H]1CCCN1S(=O)(=O)c1ccccc1[N+](=O)[O-]`, the z-score is 0.619.
Take `COc1ccc(NN2C(C(O)c3ccc(OC)c(OCc4ccccc4)c3)C=CC3C(=O)N(C4CCCCC4)C(=O)C32)cc1` (stereo unspecified): the z-score was 0.693.
For `[N-]=[N+]=NCc1ccccc1[C@@H]1OC(c2ccc(OCCCO)cc2)=N[C@]1(Cc1ccccc1)C(=O)N1CCCCC1`, the z-score is -0.546.
As for `CC(C)(C)N1CC=CC23O[C@@H]4/C=C\CCCOC(=O)C4[C@H]2C(=O)N(CCO)[C@@H]3C1=O` (stereo partly specified), the figure is -0.533; as for `O=C1O[C@H](c2ccccc2)[C@H](c2ccccc2)N2[C@H]1[C@@H](C(=O)O)[C@]1(C(=O)Nc3ccc(C#CC4=CCCCC4)cc31)[C@H]2c1ccc(OCCO)cc1`, 3.42.
For the compound `COC(=O)C[C@H]1O[C@]2(C(=O)N(Cc3ccccc3)c3ccc(NC(C)=O)cc32)[C@@H](C)[C@@H]1[Si](C)(C)c1ccc(OC)cc1`, the z-score was -0.792.
Take `CC(C)CNC(=O)[C@@H]1c2ccccc2C(=O)N(Cc2cc(C(F)(F)F)cc(C(F)(F)F)c2)[C@H]1c1ccc(CO)cc1`: the z-score is -1.2.
Turning to `COc1ccccc1CN1C(=O)c2ccccc2[C@@H](C(=O)NCCN2CCOCC2)[C@@H]1c1ccc(CO)cc1`, the z-score is -1.09.
Under `NCCCCCCNC(=O)[C@H]1C[C@H]2C(=O)NCC(=O)N2[C@H]1c1cccc(OCCO)c1` stands -0.405; under `COCCOC(=O)N1C(=O)[C@@]2(c3ccccc31)[C@H](C(=O)NC[C@H](O)c1ccccc1)[C@H]1C(=O)O[C@H](c3ccccc3)[C@H](c3ccccc3)N1[C@@H]2c1ccc(OCCO)cc1`, -0.686.
On to `CC(C)N1CC=CC23O[C@@H]4C=CCOC(=O)[C@@H]4[C@H]2C(=O)N(CCO)[C@@H]3C1=O` (stereo partly specified), for which the z-score was -0.67.
`COC(=O)[C@@]1(Cc2ccccc2)[C@H]2c3cc(C(=O)N4CCCC4)n(C)c3C[C@H]2CN1C(=O)c1ccccc1`: the z-score was 0.504.
Under `O=C1[C@]2(CO)C=C(Br)[C@@H](C[C@@H]2c2ccccc2)[C@@]12CO2` stands 3.94; under `CCCCC(O)C1C=CC2C(=O)N(C3CCCCC3)C(=O)C2N1Nc1ccc(OC)cc1` (stereo unspecified), 0.765; under `COc1ccc(C(O)C2C=CC3C(=O)N(c4ccccc4)C(=O)C3N2Nc2ccc([N+](=O)[O-])cc2)cc1OCc1ccccc1` (stereo unspecified), -0.588.
Regarding `Cc1ccc(S[C@]2(C(=O)NCc3ccccc3)CC(=O)N(Cc3ccccc3)[C@@H]2c2ccc(CO)cc2)cc1`, the z-score was -0.26.
With `C=C(COC)/C(=C/C[C@H](OC(=O)c1ccncc1)c1cccc(OCCO)c1)c1cc(C(=O)OC)ccc1OC`, the z-score was -0.616.
For `COC(=O)[C@@]1(Cc2ccccc2)[C@H]2c3cc(C(=O)N(C)C)n(Cc4cc(C)n(C)n4)c3C[C@H]2CN1C(=O)c1ccccc1`, the z-score is 1.92.
`COC(=O)[C@@]1(Cc2ccccc2N=[N+]=[N-])COC(c2ccc(OCCCO)cc2)=N1`: the z-score was 1.68.
Take `CN1CCC(CCCO)=CC1c1ccc(CN2CCCC2)cc1` (stereo unspecified): the z-score is 0.239.
As for `CC(=CC1CCCCC1)[C@@H](NC(=O)c1ccc(C(F)(F)F)cc1)c1ccc(-c2ccccc2)cc1`, the z-score was 0.618.
